Compounds with a hit are over-represented: about 19% of the library has one in this group of screens.
HT1080NT lethal = qHTS for induction of synthetic lethality in tumor cells producing 2HG: qHTS for the HT-1080-NT fibrosarcoma cell line; HT-1080-NT fibrosarcoma viability, CellTiter-Glo ATP luminescence, 48 h; Potency, µM (doses to about 46.1 µM), for the others: top-dose activity, negative = less viability, actives largely listed as cytotoxic; 360,000 compounds, 1.6% hits; AID 686970, 2013;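 also: NT is the 2HG producing partner of a matched IDH1 knockdown line; potency is read from the fitted curve at half-maximal effect; 0% = DMSO-treated cells and -100% = media-only wells without cells; nearly all actives have a fitted effect of over 55% in size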
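A 48-hour cytotoxicity screen used HT-1080-NT cells plated 2 hours before compound delivery. ATP-based CellTiter-Glo luminescence measured viability, normalized to DMSO and no-cell controls.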
TDP1 cell noCPT = qHTS for Inhibitors of human tyrosyl-DNA phosphodiesterase 1 (TDP1): qHTS in cells in absence of CPT; DT40 Tdp1-/- hTDP1 cells, no CPT, ATP luminescence, 48 h; Potency, µM (top dose mostly 46.2 µM), inactives show top-dose activity change, negative = growth inhibition, usual class: inhibitors; 420,000 compounds, 15% hits; AID 686978, 2013; also: potency is read from the fitted curve at half-maximal effect; nearly all actives have a fitted effect of over 55% in size
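Stably hTDP1-transfected Tdp1-null chicken DT40 cells were treated with library compounds minus camptothecin and grown for at least 48 hr at 37 °C, after which cellular ATP was quantified by luminescence.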
IL1B secr inh = qHTS for Inhibitors of Inflammasome Signaling: IL-1-beta AlphaLISA Primary Screen. AID 743279, 2014. THP-1 LPS/ATP IL-1B secretion, AlphaLISA, 16 h; stronger effect = lower value. 360,000 compounds, 4.7% hits. activity change, % at 57.5 µM; in the data active = activity change below about -50%; inconclusive = mostly about -30% to -49%
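THP-1 cells pretreated 1 hr with compounds (up to 57.5 uM final), then stimulated with LPS (250 ng/mL final) plus ATP (1.25 mM final); secreted IL-1B measured by AlphaLISA after 16 hr, decreased signal indicating inhibition.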
TDP1 cell CPT = qHTS for Inhibitors of human tyrosyl-DNA phosphodiesterase 1 (TDP1): qHTS in cells in presence of CPT; chicken DT40 Tdp1-/-;hTDP1 cells + 20 nM CPT, ATP luminescence, 48 h; AID 686979, 2013; 420,000 compounds, 12% hits; Potency, µM (titrated, usually from 46.2 µM), without a hit: at the top dose activity change, negative = growth inhibition, usual class: inhibitors; also: potency is read from the fitted curve at half-maximal effect; nearly all actives have a fitted effect of over 55% in size
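Cell growth measured by CellTiter-Glo luminescence after a minimum 48 h, 37 C compound exposure with 20 nM CPT in Tdp1-knockout DT40 cells stably expressing hTDP1, seeded 400/well; qHTS titration format.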
HT1080 IDH1KD tx = qHTS for induction of synthetic lethality in tumor cells producing 2HG: qHTS for the HT-1080-IDH1KD cell line; AID 686971, 2013; HT-1080 IDH1 knockdown viability, ATP luminescence, 48 h; 360,000 compounds, 2% hits; Potency, µM (series often up to 46.1 µM), without a hit: at the highest dose activity, negative = toxicity, usual class: cytotoxic;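 also: potency is read from the fitted curve at half-maximal effect; 0% = DMSO wells and -100% = cell-free medium wells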
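CellTiter-Glo luminescence after 48 h compound exposure at 37 degrees C of IDH1-knockdown HT-1080 cells in 5% FBS RPMI. %Activity scaled between DMSO wells and cell-free media wells, with curves fitted and assigned curve classes.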
Active calls of the source: *; ? = inconclusive; · = no result given; [ ] = remark or other dose. Unless noted, calls follow the shape of the dose curve; as a rule, active = well fitted curve in the direction sought with a large enough effect; inconclusive = small, poorly fitted or top-dose-only effect, or another doubt; inactive = no such curve, though single readings can be large; an effect the other way counts as inactive or inconclusive. Unless noted, % is scaled to controls: 0 for no effect and ±100 for the full control effect.

SMILES	HT1080NT lethal	TDP1 cell noCPT	IL1B secr inh	TDP1 cell CPT	HT1080 IDH1KD tx
C(=N\NCc1ccccc1)/c1ccc2nccnc2c1	10%	?	-2	?	6%
COc1ccc(C(=O)NC(C)c2ccccc2)cc1Br (stereo unspecified)	-1%	-14%	-3	-7%	2%
Cc1cccc(OCC(=O)NC(=S)NNC(=O)c2ccncc2)c1	6%	?	-20	?	3%
CC1CCCCC12NC(=O)N(CC(=O)NCCc1ccc(F)cc1)C2=O (stereo unspecified)	0%	-2%	-7	5%	1%
CC(C)(Oc1ccc(Cl)cc1)C(=O)NNC(=O)c1ccc(Br)o1	2%	12%	-11	-7%	-2%
CCOCCCNC(=O)C(c1ccc(C)cc1)N(Cc1cccs1)C(=O)c1ccccc1O (stereo unspecified)	-3%	?	-108*	-6%	-9%
Cc1nc(-c2ccc(OCC(C)C)c(C#N)c2)sc1C(=O)O	·	-25%	·	-16%	·
COC(=O)c1ccc(-c2csc(NC(=O)C3=COCCO3)n2)cc1	-24%	-13%	-14	-15%	-22%
Cc1ncsc1C(=O)Nc1cccc(C(F)(F)F)c1	-5%	-18%	4	-6%	2%
COc1ccc(N2CCN(Cc3nc4c(c(=O)[nH]c(=O)n4C)n3CC(C)=O)CC2)cc1	5%	-9%	0	14%	10%
O=C(NCCCO)C12CC3CC(CC(C3)C1)C2	-8%	-2%	14	-10%	-1%[9.24 µM]
COc1ccc(/C=C2\SC(=N)N(c3nccs3)C2=O)cc1OC	?	5.8µM*	-1	13µM*	?
CCN(CC(=O)Nc1ccc(NC(C)=O)cc1)C(=O)c1ccc(COc2ccc(C(C)(C)C)cc2)cc1	?	23µM*	-51*	?	?
CCN(c1ccccc1)S(=O)(=O)c1ccc(NC(=O)c2nc(SC)ncc2Cl)cc1	·	21µM*	·	12µM*	·
Nc1nonc1N/N=C\c1ccccc1	21%	-23%	0	4%	?
CC1=Nn2c(nnc2-c2cc(-c3ccccc3)n[nH]2)SC1	-4%	-19%	9	-14%	0%
Cc1nc(N2CCCCC2C)c2c(C)c(C(=O)Nc3cccc(C(F)(F)F)c3)sc2n1 (stereo unspecified)	4%	?	-73*	?	6%
COc1cc(=O)n2c(c1C(=O)N(C)Cc1ccsc1)CCN(Cc1c(C)nc3sccn13)CC2	·	-24%	·	-4%	·
Cn1cncc1C#Cc1c(-c2ccc(S(C)(=O)=O)cc2)sc2ccccc12	-1%	12µM*	8	13µM*	1%
O=C1[C@H]2[C@@H](c3ccc(C(F)(F)F)cc3)N[C@]3(CCCN(Cc4ccc(F)cc4)C3=O)[C@H]2C(=O)N1Cc1ccccc1	-4%	?	-56*	?	-5%
c1ccc(-c2ccc(C3=Nn4c(nnc4-c4cc(-c5ccccc5)n[nH]4)SC3)cc2)cc1	?	?	62	?	18µM*
NS(=O)(=O)c1cccc(NC(=O)COC(=O)CN2C(=O)c3ccccc3C2=O)c1	2%	-2%	-2	-1%	8%
Cc1ccccc1NC(=O)c1c(NC(=O)C(F)(F)F)sc2c1CCCCC2	·	2.9µM*	·	3.7µM*	·
COc1ccc(OC)c(NC(=O)c2oc(=O)c3ccccc3c2-c2ccccc2)c1	·	21µM*	·	?	·
COc1cccc(-c2cc(C(F)(F)F)n3nc(C(=O)N4CCCCC4c4cccnc4)cc3n2)c1 (stereo unspecified)	-7%	16µM*	-72*	16µM*	-8%
SMILES	HT1080NT lethal	TDP1 cell noCPT	IL1B secr inh	TDP1 cell CPT	HT1080 IDH1KD tx
NC(=O)c1ccsc1NC(=O)c1coc2ccccc2c1=O	-2%	29µM*	-3	?	-15%
C[C@H]1NCc2cc(-c3ccc4c(=O)c(C(=O)O)cn(C5CC5)c4c3OC(F)F)ccc21	·	-14%	·	-23%	·
COc1ccc2c(c1)c1ncn(Cc3ccc(F)cc3)c(=O)c1n2C	-8%	-29%	22	-19%	-16%
CCOc1ccc(-n2c(C)cc(C(=O)CCl)c2C)cc1	7.3µM*	4.6µM*	-99*	2.9µM*	8.2µM*
Cc1ccc2oc(C(=O)N(C)Cc3ccc(C)o3)c(C)c2c1	-13%	16µM*	0	8.2µM*	0%
CN(C)c1ccc(/C=C/c2nc3ccccc3s2)cc1	?	0.1µM*	-25	16µM*	?
COCCNc1nc2cc(-c3ccccc3C)sc2c(=O)n1C	-7%	?	39	18µM*	-5%
COC(=O)CC1Oc2ccc(Cl)cc2-n2cc(-c3ccc(C)cc3)nc21 (stereo unspecified)	·	6.5µM*	·	9.2µM*	·
O=C(N/N=C/c1cccs1)c1ccccn1	-3%	-25%	-25	-5%	-13%
CCCc1cc(C(=O)NC2CCCCC2)no1	15%	12%	-30	-19%	1%
COc1ccc(N(Cc2ccccc2)S(=O)(=O)c2cccc(C(=O)NCC3CCCO3)c2)cc1 (stereo unspecified)	-4%	-13%	-17	0%	-3%
CCn1c2ccccc2c2cc(/C=N/NC(=O)c3ccccc3C)ccc21	15µM*	2.6µM*	51	2.6µM*	21µM*
COc1ccc(NC(=O)Nc2ccc3nonc3c2)cc1	0%	?	·	2%	-1%
COc1cccc(NC(=O)c2nc(SC)ncc2Cl)c1	4%	?	28	?	-2%
CCOc1ccc(Nc2cc(C)nc3nncn23)cc1	·	-4%	·	-6%	·
CN(CC(=O)Nc1ccc(Cl)cc1)C(=O)c1ccc(S(=O)(=O)Nc2ccccc2)cc1	13µM*	?	?	?	16µM*
CCN(CC)CCCNC(=O)c1nn(-c2ccc(OC)c(Cl)c2)c(=O)c2c1c1ccccc1n2C	·	16µM*	·	?	·
CCC(=O)c1ccc(OCC(=O)OCC(=O)Nc2sccc2C(N)=O)cc1	1%	-2%	4	2%	0%

Compound activity: PubChem BioAssay, National Center for Advancing Translational Sciences (NCATS)
